{"source": "PubChem BioAssay (Tox21)", "note": "Results filed as inconclusive are left out. Entries that show only a call come without a potency. More than one record can exist for a structure, and the calls need not agree. The source made the active and inactive calls. Calls come from the whole dose curve. Potency is the fitted concentration of half-maximal effect.", "data": [{"target": "Acetylcholinesterase (Homo sapiens) (UniProt P22303)", "sequence (P22303 whole entry, looked up)": "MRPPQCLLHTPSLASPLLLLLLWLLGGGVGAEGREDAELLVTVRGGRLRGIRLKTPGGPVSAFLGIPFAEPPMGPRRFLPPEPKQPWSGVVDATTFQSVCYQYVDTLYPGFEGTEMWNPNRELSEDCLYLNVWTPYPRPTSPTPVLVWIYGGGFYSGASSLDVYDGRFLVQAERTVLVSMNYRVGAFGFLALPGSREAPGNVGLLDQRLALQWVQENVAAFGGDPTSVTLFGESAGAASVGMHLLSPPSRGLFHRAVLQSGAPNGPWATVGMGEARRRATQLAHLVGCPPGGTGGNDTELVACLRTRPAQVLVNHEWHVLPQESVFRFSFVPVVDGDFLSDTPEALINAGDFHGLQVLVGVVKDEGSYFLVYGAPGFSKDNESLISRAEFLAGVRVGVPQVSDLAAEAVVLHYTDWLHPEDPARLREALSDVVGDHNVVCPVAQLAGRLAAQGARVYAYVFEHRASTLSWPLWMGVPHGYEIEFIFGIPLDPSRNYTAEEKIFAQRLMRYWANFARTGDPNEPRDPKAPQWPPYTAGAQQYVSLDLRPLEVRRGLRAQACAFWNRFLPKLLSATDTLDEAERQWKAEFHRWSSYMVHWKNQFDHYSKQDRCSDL", "assay": "Acetylcholinesterase (AChE) small molecule antagonists: colormetric cell-based qHTS assay (AID 1347395); note: nearly all actives have a fitted effect of over 30% in size", "conditions": "SH-SY5Y cells AChE activity, colorimetric (Ellman); series mostly up to 115 µM", "excerpt": "National Center for Advancing Translational Sciences [NCATS]\nDivision of Preclinical Innovation [DPI]\nU.S. Environmental Protection Agency [EPA]\nNational Institutes of Environmental Health Sciences [NIEHS]\nNational Toxicology Program [NTP]\nU.S. Food and Drug Administration [FDA]\nAcetylcholinesterase (AChE) is the primary cholinesterase in the body that hydrolyzes a key neurotransmitter, acetylcholine. Inhibition of AChE activity can lead to neurotoxicity. The known inhibitors include organophosphorous pesticides (OP), chemical warfare agents, drugs, and various phytochemicals.\nA homogenous cell-based assay using the Amplite Colormetric acetylcholinesterase assay kit (AAT Bioquest, Sunnyvale, CA) was used to evaluate the chemicals in the Tox21 10K library that inhibit AChE activity. The assay uses 5, 5-dithiobis-(2-nitrobenzoic acid) (DTNB) to quantify the thiocholine produced from the hydrolysis of acetylthiocholine by AChE from the SH-SY5Y cells.\nTox21 Assay Protocol Summary:\nFor the cell-based AChE assay, 2,000 SH-SY5Y cells in 4 uL/well were dispensed into black, clear-bottom 1536-well plates using a Multidrop Combi dispenser (Thermo Scientific, MA). The assay plates were incubated overnight at 37 C to allow cells to attach to the wells, followed by the transfer of 23 nL of compound or DMSO (vehicle control) by a Pintool Station (Wako Automation, CA). The plates were incubated for 30 min at 37 C and 5% CO2, followed by the addition of 4 uL of detection cocktail solution (DTNB, acetylthiocholine) into each well using a Flying Reagent Dispenser (Beckman Coulter, CA) and then 90 min incubation at 37 C.", "values": [{"smiles": "CC(C)(N)Cc1ccc(Cl)cc1", "Potency": "inactive"}, {"smiles": "COc1cc(CC(C)N)cc(OC)c1OC", "note": "(stereo not given)", "Potency": "inactive"}, {"smiles": "COC(=O)[C@@H](N)CCCN/C(N)=N/[N+](=O)[O-]", "Potency": "inactive"}, {"smiles": "Cc1ccc(Cl)c(O)c1", "Potency": "inactive"}, {"smiles": "CCOC(=O)N(C)N=O", "Potency": "inactive"}, {"smiles": "CCC(C(N)=O)N1CCCC1=O", "note": "(stereo not given)", "Potency": "inactive"}, {"smiles": "CC[C@H](O)C(C[C@H](C)N(C)C)(c1ccccc1)c1ccccc1", "Potency": "inactive"}, {"smiles": "C1CN2CCC1CC2", "Potency": "inactive"}, {"smiles": "CC#Cc1cc(C)nc(Nc2ccccc2)n1", "Potency": "inactive"}, {"smiles": "BrCCc1ccccc1", "Potency": "inactive"}, {"smiles": "C=CC=O", "Potency": "inactive"}, {"smiles": "CCOC(=O)CC(SP(=S)(OC)OC)C(=O)OCC", "note": "(stereo not given)", "Potency": "62.1 µM (active) and inactive"}, {"smiles": "O=P(O)(O)c1ccccc1", "Potency": "inactive"}, {"smiles": "C=C(Cl)CSC(=S)N(CC)CC", "Potency": "inactive"}, {"smiles": "Cl/C=C/CCl", "Potency": "inactive"}, {"smiles": "CCN(CCO)CCO", "Potency": "inactive"}, {"smiles": "CN1C(=O)COc2c(C(=O)NC3CN4CCC3CC4)cc(Cl)cc21", "note": "(stereo not given)", "Potency": "38.9 µM (active)"}, {"smiles": "CCC(CC)(CNC(=O)CCCO)c1cccc(OC)c1", "Potency": "inactive"}, {"smiles": "CCOC(=O)Nc1cccc(OC(=O)Nc2ccccc2)c1", "Potency": "inactive"}, {"smiles": "COc1cccc([C@@]2(O)CCCC[C@@H]2CN(C)C)c1", "Potency": "inactive"}, {"smiles": "O=C(NC(O)C(Cl)(Cl)Cl)NC(O)C(Cl)(Cl)Cl", "note": "(stereo not given)", "Potency": "inactive"}, {"smiles": "[O-][Br+2]([O-])O", "Potency": "inactive"}, {"smiles": "CC(C)(C)C(=O)C(Cl)Cl", "Potency": "inactive"}, {"smiles": "CCOC(=O)NC(C)(C)Cc1ccc(Cl)cc1", "Potency": "inactive"}, {"smiles": "NNC(N)=O", "Potency": "inactive"}, {"smiles": "C=CCC1(C(C)CC)C(=O)NC(=O)NC1=O", "note": "(stereo not given)", "Potency": "inactive"}, {"smiles": "CCOP(=S)(OCC)SCCl", "Potency": "inactive"}, {"smiles": "CC(Cl)(Cl)Cl", "Potency": "inactive"}, {"smiles": "CN(C)C1CCCCC1", "Potency": "inactive"}, {"smiles": "Nc1c(Cl)c(F)nc(OCC(=O)O)c1Cl", "Potency": "inactive"}, {"smiles": "CCOC(=O)c1ncn2c1CN(C)C(=O)c1c(I)cccc1-2", "Potency": "inactive"}, {"smiles": "CCCCCCCC(=O)Cl", "Potency": "inactive"}, {"smiles": "C=CCCC#N", "Potency": "inactive"}, {"smiles": "CCOc1cc(OP(=S)(OC)OC)nc(CC)n1", "Potency": "inactive"}, {"smiles": "CNC(=O)Oc1ccccc1C(C)C", "Potency": "3.56 µM (active)"}, {"smiles": "CCC(C)C(C)(COC(N)=O)COC(N)=O", "note": "(stereo not given)", "Potency": "inactive"}, {"smiles": "C[C@H](N)C(=O)c1ccccc1", "Potency": "inactive"}, {"smiles": "O=C(NC(=O)c1c(F)cccc1F)Nc1cc(Cl)c(F)c(Cl)c1F", "Potency": "inactive"}, {"smiles": "CCOC(=O)COc1ccc(Cl)cc1Cl", "Potency": "inactive"}, {"smiles": "CC(C)(C)C(=O)Cl", "Potency": "inactive"}]}]}
